Bioassay records from PubChem BioAssay.
This excerpt belongs to a sample that is enriched for hits.
ST2 IL33 inh: blocks human ST2 binding to IL-33; AlphaLISA ST2-Fc/biotin-IL-33 interaction, 1 h; Q01638; inhibition, % for hits at 17 µM; 78,000 compounds, 2.3% hits; in the data active means inhibition above about 30%
Target sequence (Q01638 whole entry, looked up): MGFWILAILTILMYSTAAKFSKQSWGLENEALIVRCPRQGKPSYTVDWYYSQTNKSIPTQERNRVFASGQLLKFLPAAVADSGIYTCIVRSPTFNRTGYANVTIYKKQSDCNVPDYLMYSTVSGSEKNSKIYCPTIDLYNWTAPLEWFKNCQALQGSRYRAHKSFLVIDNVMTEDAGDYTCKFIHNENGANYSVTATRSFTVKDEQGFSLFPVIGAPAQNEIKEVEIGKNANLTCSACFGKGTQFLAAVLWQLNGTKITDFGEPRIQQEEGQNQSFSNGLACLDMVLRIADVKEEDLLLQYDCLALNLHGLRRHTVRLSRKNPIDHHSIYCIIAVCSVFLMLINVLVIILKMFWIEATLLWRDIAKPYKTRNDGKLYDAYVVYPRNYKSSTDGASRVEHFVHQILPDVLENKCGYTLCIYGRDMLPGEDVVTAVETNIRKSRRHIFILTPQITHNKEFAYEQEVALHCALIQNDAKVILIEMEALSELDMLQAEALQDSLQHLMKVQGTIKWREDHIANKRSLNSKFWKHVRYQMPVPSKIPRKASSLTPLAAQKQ
Numbers stand for hits; i = inactive.

SMILES | ST2 IL33 inh
O=C(COc1ccccc1)N1CCN(Cc2ccc3c(c2)OCO3)CC1 | i
COc1ccc(-c2ccc(=O)n3c2[C@@H]2C[C@@H](CN(C(=O)Nc4ccc(C)cc4)C2)C3)cc1 | i
O=c1c2ccccc2nc(-c2ccccc2Cl)n1-c1ccccc1O | i
COc1ccccc1CN1CCN(c2ccccc2)CC1 | i
COc1cc2c(cc1OC)C(C(=O)N1CCC3(CC1)OCCO3)C(c1cccs1)N(C)C2=O (stereo not drawn) | i
COc1ccc(C2N(c3ccccn3)C(=O)C3CCCN32)cc1 (stereo not drawn) | i
CCN(CC)C(=O)Cn1cc(/C=C2\C(=O)NC(=O)N(c3ccccc3F)C2=O)c2ccccc21 | i
CN1CCN(Cc2cccc([N+](=O)[O-])c2)CC1 | i
O=[N+]([O-])c1ccc(NCc2ccccc2)c2ncccc12 | 51.0%
CSc1ccc(-c2ccc3n(c2=O)C[C@H]2C[C@@H]3CN(S(=O)(=O)c3cccs3)C2)cc1 | i
COc1cc(NC(=S)NC[C@H]2C[C@@H]3CCN2C[C@@H]3c2cc(-c3ccc(OC)c(OC)c3)nn2C)cc(OC)c1 | i
Cc1cccc(CN2CCN(Cc3ccc4c(c3)OCO4)CC2)c1 | i
Cc1cccc(N2CCN(Cc3ccc(F)cc3)CC2)c1C | i
COCCC(=O)N1C[C@@H]2C[C@H](C1)c1ccc(NC(=O)c3ccc(C#N)cc3)c(=O)n1C2 | 35%
COc1cc(C)c(CN2CCN(c3ccccc3)CC2)cc1C | 31%
O=[N+]([O-])c1ccc(O)cc1CN1CCN(Cc2ccccc2)CC1 | i
N#Cc1ccccc1CN1Cc2ccccc2C1=N | i
Clc1ccc(CN2CCN(c3ccccc3)CC2)cc1Cl | i
Cc1cc(OCC(=O)N2CCN(C)CC2)cc(C)c1Br | i
CN(C)c1ccc(CNC[C@H]2C[C@@H]3CCN2C[C@@H]3c2cc(-c3ccco3)nn2C)cc1 | i
CCN1CCN(Cc2ccc(OC)c(OC)c2)CC1 | i
CC1CCN(c2cc(Br)c([N+](=O)[O-])cc2F)CC1 | 45.0%
Cc1nc(-c2ccccc2)cc([C@H]2CN3CC[C@H]2C[C@@H]3CNC(=O)c2ccccc2C(=O)O)n1 | i
O=C(NC1CCCCCCC1)c1cn(CC2CCCO2)cc(C(=O)N2CCSCC2)c1=O (stereo not drawn) | i
CCc1ccc(CN2CCN(c3ccccc3F)CC2)cc1 | i
SMILES | ST2 IL33 inh
CN1CCN(Cc2ccc(Cl)c(Cl)c2)CC1 | i
S=C(NC[C@H]1C[C@@H]2CCN1C[C@@H]2CN1CCN(c2ccccc2)CC1)Nc1ccccc1 | i
CN(CCc1ccccn1)C[C@H]1CN2CC[C@H]1C[C@@H]2CNC(=S)NCc1ccco1 | i
COCCN(Cc1cccs1)C(=O)c1nn(C)c2ccccc12 | i
O=[N+]([O-])c1ccccc1CN1CCN(c2ccc(Cl)cc2)CC1 | i
Cn1cc(C=C2C(=O)NC(=O)NC2=O)c2ccccc21 | 35.0%
Cc1ccc(N2CCN(Cc3c(F)cccc3Cl)CC2)cc1 | 36%
CS(=O)(=O)NC[C@H]1C[C@@H]2CCN1C[C@@H]2CN1CCN(c2ccccc2)CC1 | i
O=C(CSc1c2c(nc3ccc(Cl)cc13)CCCC2)N1CCC2(CC1)OCCO2 | i
Cc1ccc(S(=O)(=O)NC[C@H]2C[C@@H]3CCN2C[C@@H]3CN2C[C@@H]3C[C@H](C2)c2cccc(=O)n2C3)cc1 | i
COc1ccc(-c2cc([C@H]3CN4CC[C@H]3C[C@@H]4CNC(=S)Nc3cc(C)cc(C)c3)n(C)n2)cc1OC | i
COc1ccc(CN2CCN(c3cccc(C)c3C)CC2)cc1 | i
O=C(O)C1Nc2c(F)cccc2C2C(Cl)C(Sc3ccccc3[N+](=O)[O-])CC12 (stereo not drawn) | 34%
O=C1NC(=O)C(CCc2ccncc2)(CCc2ccncc2)C(=O)N1c1ccccc1 | i
CC[C@H]1CN2CC[C@H]1C[C@@H]2CNC(=S)NCc1ccco1 | i
Fc1ccc(CN2CCN(c3cccc(Cl)c3)CC2)c(F)c1 | i
CCN1CCN(Cc2cccc(C)c2)CC1 | i
COc1ccccc1N1CCN(Cc2cc(C)ccc2C)CC1 | i
CC[C@H]1CN2CC[C@H]1C[C@@H]2CNC(=S)NCC1CCCCC1 | i
COc1ccccc1N1CCN(C[C@H]2CN3CC[C@H]2C[C@@H]3CNC(=S)NCc2ccco2)CC1 | i
Fc1ccc(CN2CCN(c3cccc(Cl)c3)CC2)cc1 | i
COc1ccccc1NC(=O)CN1C(=O)C(C)N=C(c2ccccc2)c2ccccc21 (stereo not drawn) | i
CCc1ccc(CN(C)C(C)Cc2cc(C)ccn2)nc1 (stereo not drawn) | i
CN1CCN(c2ncnc(N)c2[N+](=O)[O-])CC1 | i
Brc1cccc(CN2CCN(c3ccccc3)CC2)c1 | 31%
SMILES | ST2 IL33 inh
Cc1c(CCN)c2ccccc2n1-c1ccccc1 | 37.0%
CCN1CCN(Cc2ccc(N(C)C)cc2)CC1 | 32.0%
CC(c1c(O)c2ccccc2oc1=O)c1c(O)c2ccccc2oc1=O | 36%
O=S(=O)(NC[C@H]1C[C@@H]2CCN1C[C@@H]2CN1CCN(c2ccccc2)CC1)c1ccccc1 | i
COc1cc(OC)c(OC)cc1CN1CCN(C)CC1 | i
CC[C@H]1CN2CC[C@H]1C[C@@H]2COC(=O)Nc1ccc(Oc2ccccc2)cc1 | i
COCCC(=O)N1C[C@@H]2C[C@H](C1)c1ccc(-c3cccc(C(F)(F)F)c3)c(=O)n1C2 | i
CN1C(=O)C(=Cc2cn(C)c3ccccc23)C(=O)N(C)C1=O | i
Cc1ccc(-n2c(C)nc3ccc(I)cc3c2=O)c([N+](=O)[O-])c1 | i
O=C1OC(c2ccccc2)=N/C1=C\N1CC2CC(C1)c1cccc(=O)n1C2 (stereo not drawn) | i
O=C(O)CCC(=O)N1C[C@@H]2C[C@H](C1)c1ccc(-c3ccc4ccccc4c3)c(=O)n1C2 | i
CC1CCN(C[C@H]2CN3CC[C@H]2C[C@@H]3CNC(=S)NCc2ccco2)CC1 | i
O=c1ccc(-c2ccccc2F)c2n1C[C@H]1C[C@@H]2CN(S(=O)(=O)c2cccs2)C1 | i
COc1ccc(C(=O)N2C[C@@H]3C[C@H](C2)c2ccc(-c4cncnc4)c(=O)n2C3)cc1 | i
COc1cc(CN2CCN(Cc3ccccc3)CC2)cc(OC)c1 | i
CN1CCN(C(=O)COc2ccc3c(c2)C(=O)CC2(CCCCC2)O3)CC1 | i
CC(C)[C@@H](C)/C=C/[C@@H](C)[C@H]1CC[C@@H]2[C@]1(C)CCC1[C@]23C=C[C@]2(C[C@@H](O)CC[C@]12C)OO3 (stereo partly drawn) | i
Cc1cccc(CN2CCN(c3ccc([N+](=O)[O-])cc3)CC2)c1 | 42.0%
Cc1cccc(CN2CCN(c3ccccc3Cl)CC2)c1 | i
CS(=O)(=O)NC[C@H]1C[C@@H]2CCN1C[C@@H]2CN1CCN(c2ccc(F)cc2)CC1 | i
NC(=O)c1ccc(OCC(O)CN2CC=C(c3ccc(F)cc3)CC2)cc1 (stereo not drawn) | i
COc1ccc(N2CCN(Cc3ccc(Cl)cc3)CC2)cc1 | 44%
O=[N+]([O-])c1ccc(N2CCN(Cc3cccc(Cl)c3)CC2)cc1 | 36%
COc1ccc(/C=C/c2nc3ccccc3c(=O)n2-c2ccccc2[N+](=O)[O-])cc1 | 44.0%
Cc1ccccc1C(=O)NC(Oc1ccccc1[N+](=O)[O-])C(Cl)(Cl)Cl (stereo not drawn) | i
SMILES | ST2 IL33 inh
C=C[C@H]1CN2CC[C@H]1C[C@@H]2CNC(=S)Nc1ccc(C#N)cc1 | i
CN1CCN(Cc2cccc(Br)c2)CC1 | i
O=C(NC(Oc1ccccc1)C(Cl)(Cl)Cl)c1cccnc1 (stereo not drawn) | i
Cc1cccc(N2CCN(Cc3ccccc3)CC2)c1C | i
C=CCN(C)C[C@H]1CN2CC[C@H]1C[C@@H]2CNC(=O)c1ccc(C(F)(F)F)cc1 | i
COc1ccc(N2CCN(Cc3cc(Br)ccc3OC)CC2)cc1 | 41%
O=[N+]([O-])c1ccc(N2CCCCC2)c2ncccc12 | 62.0%
CCn1nc(C)c(NC(=O)CN2C[C@@H]3C[C@H](C2)c2cccc(=O)n2C3)c1C | i
COc1cc(CN2CCN(c3cccc(C)c3C)CC2)ccc1O | i
O=c1c2ccccc2nc(-c2ccccc2)n1-c1ccccc1 | i
